Consider 3 compounds from PubChem BioAssay (NCATS).

“And” between values parts separate entries of the source, which are not always exact repeats. Identical values can stand only once. Inconclusive results are not listed. The source made the active and inactive calls. Unless noted, the call rests on the fitted dose curve; in most records, active means well fitted curve in the direction sought with a large enough effect; inconclusive means small, poorly fitted or top-dose-only effect, or another doubt; inactive means no such curve, though single readings can be large; an effect the other way counts as inactive or inconclusive.

A short description of assay [1]: AP1 Signaling Pathway (AID 357; active means well fitted curve in either direction with a large enough effect, not every such curve was filed as active;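 further: ME-180 reporter cells stimulated with EGF at its EC50 level; on the % scale 0 is the no-effect control and ±100 the full control effect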). The following applies: ME-180 AP-1-bla reporter, EGF-induced, beta-lactamase ratio, 5 h. The method, boiled down:
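Cells are seeded overnight, exposed to compound titrations and an EC50 level of EGF for 5 hours at 37 °C, then loaded with CCF4 dye for 2.5 hours. Beta-lactamase activity under the AP-1 element is read as a blue/green ratio.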

Assay [2] addresses Cytochrome P450 1A2 (Homo sapiens) (UniProt P05177). As to the kind of experiment: p450-cyp1a2 (AID 410; calls by dose curve). The following applies: recombinant CYP1A2, luciferin-ME demethylation, luminescence; series mostly up to 57 µM. The method, boiled down: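 20nM CYP1A2, 100uM Luciferin-ME (=Km), 100mM KPO4; cpd 10 min RT; +NADPH regen, 60 min RT; stop/detect 20 min; luminescence. Normalized to furafylline 57 uM = full inhibition.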

Assay [3] in a line: NFAT Signaling Pathway (AID 444; active means well fitted curve in either direction with a large enough effect, not every such curve was filed as active;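 further: carbachol stimulus at about its EC50 of 1 µM final; on the % scale 0 is the no-effect control and ±100 the full control effect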). As to conditions: Jurkat NFAT-bla M1, carbachol, beta-lactamase ratio, 5 h. The method, boiled down:
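Read-out: CCF4 FRET ratio (460 nm/530 nm) after 1 h RT dye loading, used for %activity and AC50 from titration series. Cells: Jurkat NFAT-β-lactamase/M1 line, treated with compound plus 1 uM carbachol for 5 h, 37 °C.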

Assay [4] in a line: Stat Signaling Pathway (AID 446; active means well fitted curve in either direction with a large enough effect, not every such curve was filed as active;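 further: ME-180 cervical cancer cells given 40 pM IL-6 alongside compound; SIE-controlled beta-lactamase reporter measured as 460/530 nm FRET emission ratio; on the % scale 0 is the no-effect control and ±100 the full control effect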). As to conditions: ME-180 (cervical carcinoma) SIE beta-lactamase reporter, IL-6 stimulated, 5 h. The method, boiled down: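 Normalization used AC90 stimulation (300 pM IL-6) and AC90 inhibition (125 nM pan-JAK inhibitor at 40 pM IL-6). The underlying signal is SIE-driven beta-lactamase in ME-180 cells after 5 h IL-6 exposure with compound.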
Assay [5] has as its target Mitogen-activated protein kinase 10 (Mus musculus) (UniProt Q61831). Kind of assay: JNK3 AlphaScreen Assay (AID 530; active means well fitted curve in either direction with a large enough effect, not every such curve was filed as active;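 further: kinase came from lysate of stimulated human HepG2 cells; signal reports phosphorylation of biotinylated GST-cJun 1-79 at Ser73 with 10 µM ATP; on the % scale 0 is the no-effect control and ±100 the full control effect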). As to conditions: JNK3 lysate, c-Jun phosphorylation; series mostly up to 57.1 µM. The method in brief: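 Kinase buffer: 20 mM Tris-HCl pH 7.6, 10 mM MgCl2, 1 mM DTT, 0.1 mM Na3VO4, 0.01% Tween-20; ATP 10 uM. Substrate biotin-GST-cJun(1-79), enzyme from activated HepG2 lysates. Detection by Ser73 phospho-antibody AlphaScreen.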
(Alpha assays give light when donor and acceptor beads are brought close together.)

The target in assay [6] is 3',5'-cyclic-AMP phosphodiesterase 4B (Homo sapiens) (UniProt Q07343). Kind of assay: qHTS Assay for Inhibitors of PDE-IV (AID 607; active means well fitted activation curve with a large enough effect in the main read-out, with a control signal flat, not every such curve was filed as active; further: % of control where 0% means no effect). As to conditions: HEK293 ACTOne CNG channel cells, membrane potential fluorescence; series mostly up to 22.9 µM. The method, boiled down: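 HEK293 ACTOne cells with CNG channel (1000/well), endogenous PDE4; membrane potential dye, compounds up to 22.9 uM final. Fluorescence Ex 535/Em 590; RO 20-1724 (100 uM final) as reference.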
(In general: Quantitative high-throughput screening tests each substance at several concentrations.)

Assay [7] is described as follows: qHTS Assay for Lipid Storage Modulators (AID 1519; calls by dose curve). The following applies: Drosophila S3 cells, BODIPY lipid droplet/cell ratio, laser cytometry, cells loaded with oleic acid; for activity change, negative = inhibition: at 25.7 µM (top of the series). The method in brief: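 Cells seeded at 5,000 per well were treated with compounds over a concentration series and loaded with oleic acid (400 uM, as added). Lipid droplet fluorescence (488 nm excitation, 500-530 nm channel) was read by laser-scanning cytometry and normalized to 20 uM Triacsin C.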

Assay [8] addresses Ubiquitin carboxyl-terminal hydrolase 1 (Homo sapiens) (UniProt O94782). As to the kind of experiment: Inhibitors of USP1/UAF1: Pilot qHTS (AID 504865).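 Further: rhodamine fluorescence freed from ubiquitin-rhodamine substrate followed over time; top concentration of the series differs between compounds; on the % scale 0 is the no-effect control and ±100 the full control effect; nearly all actives have a fitted effect of over 35% in size.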 The following applies: purified USP1/UAF1, Ub-rhodamine cleavage fluorescence; series mostly up to 54.9 µM. The method, boiled down: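 Enzyme-free wells gave the negative control, while test wells held 1nM USP1/UAF1 preincubated with compound for 15 min at room temperature. Ub-Rho at 150nM final started the reaction, and fluorescence at 480/540 nm was recorded kinetically.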

The target in assay [9] is Glucocorticoid receptor (Homo sapiens) (UniProt P04150). As to the kind of experiment: GR-GFP Redistribution (AID 450;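 active means compounds whose dose series gives a full or clear partial fitted curve of increased nuclear translocation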; further: potency means the concentration at half of the fitted maximal effect). The following applies: U2OS GR-GFP nuclear translocation, laser cytometry, 2 h.
The target is the same in assay [10]. Kind of assay: GR-EFC Redistribution (AID 451; calls by dose curve; further: potency means the concentration at half of the fitted maximal effect). As to conditions: CHO-K1 GR-EFC translocation, beta-gal luminescence, 2 h. The method, boiled down:
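Translocation of GR-ED fusion to nuclear EA restores b-gal, read by luminescence after 1 h room-temperature detection. Engineered CHO-K1 biosensor cells, 1,000/well, exposed 2 h at 37 C to titrations up to 46 uM final.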

Assay [11] addresses ATP-dependent 6-phosphofructokinase (Trypanosoma brucei brucei) (UniProt O15648). As to the kind of experiment: qHTS Assay to Find Inhibitors of T. brucei phosphofructokinase: hit validation (AID 492961). The following applies: T. brucei PFK, ADP-Glo luminescence; series mostly up to 24.3 µM. The method, boiled down:
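Measures ADP output of PFK (1.25 nM) at 0.1 mM ATP, 0.5 mM F6P, pH 8.0 TEA buffer with 5 mM MgCl2. No-enzyme wells define full inhibition; uninhibited enzyme wells define zero.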

Assay [12] has as its target Luciferin 4-monooxygenase (Photinus pyralis) (UniProt P08659). Kind of assay: Biochemical firefly luciferase enzyme assay for NPC (AID 624030).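 Further: purified P. pyralis luciferase at 10 nM with luciferin and ATP substrate; 0% = DMSO and -100% = full luciferase inhibition by PTC124 control; nearly all actives have a fitted effect of over 70% in size.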 As to conditions: purified P. pyralis luciferase, luminescence, 5 min; series mostly up to 58.6 µM. The method in brief:
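Direct inhibition of firefly luciferase enzyme (10 nM final, 50 mM Tris Acetate) assessed by luminescence within 5 minutes. Percent activity scaled between DMSO and PTC124 positive control, with concentration-effect curves classified by fit quality and response.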

A short description of assay [13]: qHTS profiling for inhibitors of Plasmodium falciparum proliferation (AID 504749).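 Further: 0% = DMSO vehicle and full inhibition = artemisinin control; nearly all actives have a fitted effect of over 60% in size.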 As to conditions: P. falciparum in erythrocytes, SYBR Green DNA, 72 h, at 28.7 µM (top of the series). The method, boiled down:
(§1)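 In a 72 h erythrocytic culture (37 C, humidified, 5% CO2) at 2.5% hematocrit and 0.3% starting parasitemia, compounds were tested; SYBR Green I in detergent lysis buffer stained parasite DNA overnight.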

For a further assay, the system named is AS120. Described as above. The following applies: P. falciparum in erythrocytes, SYBR Green DNA, 72 h; series mostly up to 28.7 µM. The method, boiled down:
as §1

The subject of the next assay is CP201. The assay is described as above. The following applies: P. falciparum in erythrocytes, SYBR Green DNA, 72 h; series mostly up to 12.8 µM. The method in brief:
as §1

In another assay the test system is CP238. The description is as above. As to conditions: P. falciparum in erythrocytes, SYBR Green DNA, 72 h; series mostly up to 12.8 µM. The method in brief:
as §1

For the next assay, the system named is CP262. Described as above. The following applies: P. falciparum in erythrocytes, SYBR Green DNA, 72 h; series mostly up to 12.8 µM. The method in brief:
as §1

In another assay the test system is CP265. The assay is described as above. As to conditions: P. falciparum in erythrocytes, SYBR Green DNA, 72 h; series mostly up to 12.8 µM. The method in brief: as §1
Another assay deals with FAB9. Described as above. The following applies: P. falciparum in erythrocytes, SYBR Green DNA, 72 h; series mostly up to 12.8 µM. The method in brief:
as §1

Another assay deals with JCK. The description is as above. The following applies: P. falciparum in erythrocytes, SYBR Green DNA, 72 h; series mostly up to 12.8 µM. The method in brief:
as §1

Where [14] appears, read: measured here: cell count channel max response.
Where [15] appears, read: measured here: lipid channel max response.

Sequence of Ubiquitin carboxyl-terminal hydrolase 1 (Homo sapiens) (O94782 whole entry, looked up): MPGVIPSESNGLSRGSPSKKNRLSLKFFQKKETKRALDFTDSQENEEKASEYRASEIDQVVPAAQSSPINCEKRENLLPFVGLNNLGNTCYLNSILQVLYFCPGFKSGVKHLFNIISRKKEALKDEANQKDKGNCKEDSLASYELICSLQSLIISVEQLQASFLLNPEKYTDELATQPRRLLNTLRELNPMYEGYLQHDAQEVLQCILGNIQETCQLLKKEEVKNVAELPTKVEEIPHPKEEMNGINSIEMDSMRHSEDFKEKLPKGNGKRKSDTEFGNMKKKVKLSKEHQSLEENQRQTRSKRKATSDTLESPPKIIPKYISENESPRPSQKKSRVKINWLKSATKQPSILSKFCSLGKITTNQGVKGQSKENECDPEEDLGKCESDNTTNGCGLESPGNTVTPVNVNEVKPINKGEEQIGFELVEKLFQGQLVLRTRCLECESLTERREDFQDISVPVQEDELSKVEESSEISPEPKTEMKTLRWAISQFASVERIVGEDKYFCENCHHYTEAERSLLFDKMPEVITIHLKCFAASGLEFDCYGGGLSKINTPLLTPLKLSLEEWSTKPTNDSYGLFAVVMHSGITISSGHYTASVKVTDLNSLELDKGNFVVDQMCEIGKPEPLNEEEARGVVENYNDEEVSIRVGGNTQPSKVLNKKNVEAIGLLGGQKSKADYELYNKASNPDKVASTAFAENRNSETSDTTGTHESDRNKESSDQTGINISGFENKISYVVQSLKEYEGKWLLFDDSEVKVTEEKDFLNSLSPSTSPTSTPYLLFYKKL
Sequence of Glucocorticoid receptor (Homo sapiens) (P04150 whole entry, looked up): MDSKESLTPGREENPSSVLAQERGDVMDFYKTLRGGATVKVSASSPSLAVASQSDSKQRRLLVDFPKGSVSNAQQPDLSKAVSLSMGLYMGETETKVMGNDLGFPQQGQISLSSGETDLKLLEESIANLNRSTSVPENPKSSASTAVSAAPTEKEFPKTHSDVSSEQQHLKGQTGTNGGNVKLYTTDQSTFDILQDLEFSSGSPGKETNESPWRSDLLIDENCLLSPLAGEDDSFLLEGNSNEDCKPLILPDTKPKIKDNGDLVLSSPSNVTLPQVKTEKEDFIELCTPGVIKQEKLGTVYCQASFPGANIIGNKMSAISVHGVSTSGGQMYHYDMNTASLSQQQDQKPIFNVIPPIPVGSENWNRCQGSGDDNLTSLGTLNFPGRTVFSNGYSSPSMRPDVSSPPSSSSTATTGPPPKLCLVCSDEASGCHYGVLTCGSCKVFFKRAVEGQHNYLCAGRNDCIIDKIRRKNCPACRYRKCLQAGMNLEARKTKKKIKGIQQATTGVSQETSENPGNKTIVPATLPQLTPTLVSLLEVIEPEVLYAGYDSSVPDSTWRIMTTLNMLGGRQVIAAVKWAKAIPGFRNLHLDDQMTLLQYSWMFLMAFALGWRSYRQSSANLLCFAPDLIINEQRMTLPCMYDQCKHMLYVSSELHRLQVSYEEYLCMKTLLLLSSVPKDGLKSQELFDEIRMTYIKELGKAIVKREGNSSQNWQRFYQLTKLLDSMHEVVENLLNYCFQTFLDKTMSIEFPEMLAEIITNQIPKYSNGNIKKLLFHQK
Sequence of Cytochrome P450 1A2 (Homo sapiens) (P05177 whole entry, looked up): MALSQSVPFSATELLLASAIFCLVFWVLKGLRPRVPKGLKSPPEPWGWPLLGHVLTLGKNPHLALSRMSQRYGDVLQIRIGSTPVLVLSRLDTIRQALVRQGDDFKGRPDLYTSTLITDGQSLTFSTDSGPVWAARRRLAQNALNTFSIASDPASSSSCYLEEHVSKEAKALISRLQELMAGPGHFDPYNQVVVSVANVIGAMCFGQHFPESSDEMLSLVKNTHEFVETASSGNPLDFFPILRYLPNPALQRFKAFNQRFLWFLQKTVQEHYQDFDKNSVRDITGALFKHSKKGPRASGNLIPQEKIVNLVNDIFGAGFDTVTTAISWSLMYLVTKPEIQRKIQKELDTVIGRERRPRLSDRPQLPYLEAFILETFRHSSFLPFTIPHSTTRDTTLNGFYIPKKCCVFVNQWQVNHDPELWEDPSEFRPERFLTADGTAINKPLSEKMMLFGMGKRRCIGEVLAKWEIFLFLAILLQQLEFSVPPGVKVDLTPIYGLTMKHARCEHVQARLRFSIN
Sequence of 3',5'-cyclic-AMP phosphodiesterase 4B (Homo sapiens) (Q07343 whole entry, looked up): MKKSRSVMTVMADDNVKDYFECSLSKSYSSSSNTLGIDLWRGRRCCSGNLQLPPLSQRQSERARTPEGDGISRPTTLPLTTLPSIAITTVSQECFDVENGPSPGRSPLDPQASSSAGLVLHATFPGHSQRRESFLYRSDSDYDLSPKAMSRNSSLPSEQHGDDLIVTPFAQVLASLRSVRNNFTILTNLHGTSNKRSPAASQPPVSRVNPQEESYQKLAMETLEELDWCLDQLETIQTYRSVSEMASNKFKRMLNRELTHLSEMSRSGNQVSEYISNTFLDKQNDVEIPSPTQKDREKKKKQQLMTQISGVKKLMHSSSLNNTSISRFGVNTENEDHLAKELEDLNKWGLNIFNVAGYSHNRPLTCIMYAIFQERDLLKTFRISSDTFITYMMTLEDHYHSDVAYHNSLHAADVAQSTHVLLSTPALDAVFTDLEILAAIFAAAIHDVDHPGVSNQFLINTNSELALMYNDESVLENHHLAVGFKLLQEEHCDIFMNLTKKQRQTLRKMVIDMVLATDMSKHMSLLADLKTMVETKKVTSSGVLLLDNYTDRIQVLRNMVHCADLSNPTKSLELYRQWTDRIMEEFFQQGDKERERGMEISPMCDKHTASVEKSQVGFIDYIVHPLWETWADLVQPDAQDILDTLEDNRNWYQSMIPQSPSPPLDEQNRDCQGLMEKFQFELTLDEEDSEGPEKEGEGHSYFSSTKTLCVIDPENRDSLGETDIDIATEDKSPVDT
Sequence of Luciferin 4-monooxygenase (Photinus pyralis) (P08659 whole entry, looked up): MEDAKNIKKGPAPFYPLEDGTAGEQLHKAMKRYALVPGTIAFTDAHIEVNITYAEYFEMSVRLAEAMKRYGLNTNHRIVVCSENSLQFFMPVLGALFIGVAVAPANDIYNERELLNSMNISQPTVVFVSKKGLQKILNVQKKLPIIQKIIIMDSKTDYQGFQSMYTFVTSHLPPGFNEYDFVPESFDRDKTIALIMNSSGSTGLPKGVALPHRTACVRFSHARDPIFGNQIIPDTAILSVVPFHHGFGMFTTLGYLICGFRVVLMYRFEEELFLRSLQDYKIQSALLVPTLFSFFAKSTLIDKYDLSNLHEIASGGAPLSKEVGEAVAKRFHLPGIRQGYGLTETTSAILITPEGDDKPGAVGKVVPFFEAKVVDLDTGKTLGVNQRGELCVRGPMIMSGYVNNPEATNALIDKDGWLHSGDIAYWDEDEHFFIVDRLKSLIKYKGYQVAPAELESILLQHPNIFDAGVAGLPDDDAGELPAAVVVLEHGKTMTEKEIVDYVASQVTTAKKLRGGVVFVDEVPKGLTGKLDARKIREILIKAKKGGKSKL
Sequence of ATP-dependent 6-phosphofructokinase (Trypanosoma brucei brucei) (O15648 whole entry, looked up): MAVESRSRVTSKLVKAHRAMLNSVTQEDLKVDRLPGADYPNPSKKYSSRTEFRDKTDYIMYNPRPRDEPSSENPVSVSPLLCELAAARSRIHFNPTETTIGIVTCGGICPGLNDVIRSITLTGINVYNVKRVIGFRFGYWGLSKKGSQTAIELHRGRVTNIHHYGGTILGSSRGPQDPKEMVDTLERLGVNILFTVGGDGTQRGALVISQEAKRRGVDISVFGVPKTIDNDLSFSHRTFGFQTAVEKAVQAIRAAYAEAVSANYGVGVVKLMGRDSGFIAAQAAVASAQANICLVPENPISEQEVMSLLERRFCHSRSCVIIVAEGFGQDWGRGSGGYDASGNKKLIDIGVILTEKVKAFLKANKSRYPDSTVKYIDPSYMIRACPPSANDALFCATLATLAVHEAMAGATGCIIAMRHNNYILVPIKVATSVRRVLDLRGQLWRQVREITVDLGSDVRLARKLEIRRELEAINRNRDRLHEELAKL

In the case of `CC(=O)O[C@]1(C(C)=O)CC[C@@H]2[C@@H]3C=C(Cl)C4=CC(=O)[C@H]5C[C@@H]5[C@]4(C)[C@H]3CC[C@]21C`, the activity change, negative = inhibition in assay [1] (at 17.2 µM (top of the series)) is 5.64% (inactive); in assay [1] (at 38 µM (top of the series)) it was 3.07% (inactive); in assay [3] (at 17.2 µM (top of the series)), -18.6% (inactive); in [3] (at 38 µM (top of the series)), -9.31% (inactive); in assay [7], -2.31% (inactive). Also, the Potency result in [2], in assay [5], in [6] and in assay [8] was “inactive” each time. In addition, the activity, negative = inhibition in assay [4] (at 7.69 µM (top of the series) unless noted) was -5.59% [at 17.2 µM] (inactive). The max response in assay [7] (setting [14]) is -4.56%; in assay [7] (setting [15]) it was -7.45%.

With `CO[C@]1(NC(=O)CSCC#N)C(=O)N2C(C(=O)O)=C(CSc3nnnn3C)CS[C@H]21`, the activity change, negative = inhibition in assay [1] (at 17.2 µM (top of the series)) was 6.3% (inactive); in [1] (at 38 µM (top of the series)), 6.07% (inactive); in assay [3] (at 17.2 µM (top of the series)), -17.5% (inactive); in assay [3] (at 38 µM (top of the series)), -10.8% (inactive); in assay [7], -1.05% (inactive). For the same compound, the Potency result (in [2]; in assay [5]; in assay [6]; in [8]; in the assay with AS120; with CP201) was “inactive” throughout. The Potency entry in the assay on CP238, in the assay with CP262, with CP265, in the assay with FAB9 and in the assay on JCK was “inactive” each time. The activity, negative = inhibition in assay [4] (at 17.2 µM (top of the series)) was -13.5% (inactive); in assay [4] (at 38 µM (top of the series)), 0.96% (inactive); in assay [13] (parasite line A), 11.9% (inactive); in assay [13] (parasite line B), 2.32% (inactive). Also, the Potency in assay [9] was > 46 µM (inactive) and > 20.6 µM (inactive); in assay [10] it was > 46 µM (inactive) and > 20.6 µM (inactive). Moreover, the max response in assay [7] (setting [14]) is -7.44%; in assay [7] (setting [15]), -5.83%. In addition, the compound was called inactive in [11] and in assay [12].

Regarding `CN(C)[C@@H]1C(=O)C(C(N)=O)=C(O)[C@]2(O)C(=O)C3=C(O)c4c(O)ccc(Cl)c4[C@H](O)[C@H]3C[C@@H]12`, the activity change, negative = inhibition in assay [1] (at 17.2 µM (top of the series)) is -2.16% (inactive); in [1] (at 38 µM (top of the series)), -12.4% (inactive); in assay [3] (at 17.2 µM (top of the series)), -15.3% (inactive); in assay [3] (at 38 µM (top of the series)), -6.38% (inactive); in assay [7], 2.69% (inactive). The Potency entry (in assay [2]; in assay [5]; in [6]; in assay [8]; in the assay on AS120; in the assay with CP201) was “inactive” each time. In addition, the Potency entry in the assay on CP238, in the assay on CP262, with CP265, in the assay on FAB9 and in the assay with JCK was “inactive” each time. For the same compound, the activity, negative = inhibition in [4] (at 17.2 µM (top of the series)) is -1.53% (inactive); in assay [4] (at 38 µM (top of the series)), 3.61% (inactive); in assay [13] (parasite line A) it was -26.7% (inactive). The Potency was > 46 µM (inactive) and > 20.6 µM (inactive) in assay [9]; > 46 µM (inactive) and > 20.6 µM (inactive) in assay [10]. The figures for the max response in assay [7] (setting [14]) and in assay [7] (setting [15]) were 4.73% and 8.96%, respectively. Further, the compound was called inactive in assay [11] and in assay [12].
